Screen size: about 290,000 compounds; about 3,200 (1.1%) were called active. Cut-off read from the data, not from the text of the source: active = inhibition above about 60%; inactive = the rest. The entries come from a sample that favours actives as a whole.

For the experiment, the target named is Phosphoethanolamine/phosphocholine phosphatase (Homo sapiens) (UniProt Q8TCT1). The experiment is described as follows: PubChem AID 1565. Conditions: recombinant PHOSPHO1, absorbance phosphatase assay; at 13.3 µM; stronger effect = higher value.
Sequence of Phosphoethanolamine/phosphocholine phosphatase (Homo sapiens) (Q8TCT1 whole entry, looked up): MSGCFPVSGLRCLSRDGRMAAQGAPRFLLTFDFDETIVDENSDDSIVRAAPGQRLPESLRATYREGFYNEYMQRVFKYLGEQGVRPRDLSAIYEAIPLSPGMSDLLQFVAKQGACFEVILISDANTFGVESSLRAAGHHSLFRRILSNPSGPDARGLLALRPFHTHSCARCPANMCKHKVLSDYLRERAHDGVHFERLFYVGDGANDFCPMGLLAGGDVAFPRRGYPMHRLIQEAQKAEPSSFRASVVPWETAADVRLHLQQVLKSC
In the case of `CCCCC(=O)Nc1nc(C)c(-c2csc(Nc3ccc(Cl)cc3)n2)s1`, the inhibition was 28.7% (inactive).

With `CCOC(=O)c1c(NC(=O)CSc2nccc(=O)[nH]2)sc(C)c1C`, the inhibition is 22.2% (inactive). As for `Cc1c(Cc2ccccc2)c(=O)oc2cc(OCC(N)=O)ccc12`, the inhibition was 61.5% (active). Regarding `O=C(CSc1nnc(-c2cnccn2)n1Cc1ccco1)c1ccc(Cl)c(Cl)c1`, the inhibition is 85.4% (active).

In the case of `Cc1cc2ccccc2n2c(SCC(=O)N3CCN(C(=O)c4ccco4)CC3)nnc12`, the inhibition was 3.7% (inactive). Consider `COc1cc(CN2CCC(n3nccc3NC(=O)CCCc3ccccc3)CC2)ccc1O`, for which the inhibition is -5% (inactive). On to `COc1ccc(OCc2n[nH]c(=S)n2N)cc1`, for which the inhibition was 70.9% (active). Take `COc1cccc(NC(=O)CCc2nnc3ccc(N4CCC(C)CC4)nn23)c1`: the inhibition was -8.3% (inactive). Regarding `COc1ccc(CNC(=O)C(NS(=O)(=O)c2cccc3nsnc23)C(C)C)cc1` (stereo unspecified), the inhibition was 59.8% (inactive). `O=C(Nc1ccccc1)N1CCN(C(=O)Nc2ccccc2)CC1`: the inhibition was 15.9% (inactive).

As for `S=c1[nH]nc(-c2ccc(Cl)cc2)n1CC1CCCO1` (stereo unspecified), the inhibition is 90.4% (active). Turning to `CCN(c1cccc(C)c1)S(=O)(=O)c1ccc(-c2coc(C)n2)cc1`, the inhibition is -0.1% (inactive).

In the case of `CC(=O)c1cccc(NC(=O)CN2C(=O)c3cccnc3Oc3ccc(Cl)cc32)c1`, the inhibition was 18.3% (inactive). As to `COc1ccc(CNC(=O)C(C)n2nc(C)c3c(C)n(-c4ccccc4)nc3c2=O)c(OC)c1` (stereo unspecified), the inhibition is 64.7% (active). Take `N#Cc1ccc(C2N=C(c3ccccc3)NO2)cc1` (stereo unspecified): the inhibition was 30.4% (inactive). As for `Cc1ccc(CN2CCC(n3nccc3NC(=O)CCCc3ccccc3)CC2)o1`, the inhibition is 2.6% (inactive). In the case of `CCc1ccc(N(CC(=O)NCc2cccnc2)S(=O)(=O)c2ccccc2)cc1`, the inhibition is 4.5% (inactive).

Turning to `CCc1ccc(OCC2c3cc(OC)c(OC)cc3CCN2C(C)=O)cc1` (stereo unspecified), the inhibition was 42% (inactive).

For `C/C(=N\N(C)C)c1ccc(OCCOc2ccc([N+](=O)[O-])cc2)cc1`, the inhibition is 23.7% (inactive). Turning to `CCc1ccc(NC(=O)CCNS(=O)(=O)c2cccs2)cc1`, the inhibition is 35.1% (inactive).

On to `COc1ccc(NS(=O)(=O)c2ccc3oc(SCC(N)=O)nc3c2)cc1`, for which the inhibition is 6.3% (inactive). As for `O=c1ccc(-c2ccc(S(=O)(=O)Nc3ccccc3)o2)n[nH]1`, the inhibition is 1% (inactive).

`O=C(COC(=O)/C=C/c1cccs1)NC1CCCCC1`: the inhibition was 51% (inactive). In the case of `Cc1ccccc1-c1n[nH]c(=S)n1/N=C/c1ccc(-c2ccccc2Br)o1`, the inhibition was -60.1% (inactive). `Cn1cc(Cl)c(C(=O)NNC(=S)Nc2cccc(Cl)c2)n1`: the inhibition was -35.3% (inactive). As to `O=C(Nc1cccc(NC(=O)N2CCN(c3ccccc3)CC2)c1)N1CCN(c2ccccc2)CC1`, the inhibition is 12.4% (inactive). As for `CN(C(=O)c1cccc([N+](=O)[O-])c1)c1ccccc1C(=O)NCc1ccccc1`, the figure is 61% (active); as for `CCCCSc1nnc(-c2ccc(C)cc2)o1`, 1.3% (inactive); as for `Cc1ccc(NC(=O)C2CCCN2C(=O)OCc2ccccc2)cc1C` (stereo unspecified), 22.6% (inactive). The value for `COC(=O)c1ccccc1SC1CC(=O)N(c2cccc(C)c2)C1=O` (stereo unspecified) was -11.7% (inactive). As for `O=C(CNC(=O)c1ccc(-c2ccccc2)cc1)OCc1ccc(Cl)cc1`, the figure is 9.5% (inactive); as for `COc1ccc(S(=O)(=O)NCC(=O)NC2CC2)cc1OC`, 27.6% (inactive); as for `Cc1ccc(OCc2n[nH]c(=S)n2-c2ccccc2)cc1`, 60.9% (active). As to `Cc1ccccc1OCC(=O)NNC(=O)c1cc(S(=O)(=O)N(C)C)ccc1N1CCCC1`, the inhibition was 33.4% (inactive). The value for `CC1CCCCC1NC(=O)CSc1nnc(N)s1` (stereo unspecified) was -3.4% (inactive); that for `CCOC(=O)c1sc(=S)n2c1[nH]c(=O)c1ccc(C(=O)OC)cc12` was 98.7% (active). On to `CCN1CCN(C(c2cccnc2)c2cc(Cl)c3cccnc3c2O)CC1` (stereo unspecified), for which the inhibition was 98.8% (active). As for `Cc1nn(C)c(C)c1C(C)NC(=O)c1ccc(OC2CCN(Cc3ccccn3)CC2)cc1` (stereo unspecified), the inhibition was 18.5% (inactive). Consider `O=C(CNC(=O)c1ccccc1)NCC(=O)OCc1ccc(Cl)cc1`, for which the inhibition is 62.3% (active).

Consider `O=C(Nc1nccs1)C1CCCN1S(=O)(=O)c1cccc2cccnc12` (stereo unspecified), for which the inhibition is 2.7% (inactive). For the compound `COc1ccc(OCc2nnc3n2N=C(c2ccccc2)C(CC(=O)O)S3)cc1` (stereo unspecified), the inhibition is -69.6% (inactive). As for `COc1ccc(N(C)C(=O)C2CCN(S(=O)(=O)c3cccc4nsnc34)CC2)cc1`, the inhibition was 6.8% (inactive).

As to `O=C(N/N=C/c1ccc(Cl)c(Cl)c1)c1ccc2nc[nH]c2c1`, the inhibition is 29.8% (inactive).

With `CCNC(=O)Nc1ccc(S(=O)(=O)Nc2cnc(C)nc2C)cc1`, the inhibition is 22% (inactive). Turning to `Cn1ccnc1SCC(=O)Nc1ccc2c(c1)OCCO2`, the inhibition is 19.8% (inactive). In the case of `CC1CC(C)CN(c2ccc(S(=O)(=O)N3CCOCC3)cc2)C1` (stereo unspecified), the inhibition is 33.4% (inactive). `O=C(CSc1nc(Nc2ccccc2)nc(N2CCOCC2)n1)Nc1cc(Cl)ccc1O`: the inhibition is 61% (active). For `COc1cc2[nH]c(=S)n(Cc3ccc(C)o3)c(=O)c2cc1OC`, the inhibition was 69.6% (active). Take `Cc1ccc(C(=O)c2c(NC(=O)c3ccncc3)sc3c2CCCC3)cc1`: the inhibition is 9.7% (inactive).

As for `CCOc1cccc(C(=O)Nc2nnc(-c3cccs3)s2)c1`, the inhibition is 8.6% (inactive). As for `COC(=O)c1ccc(NC(=O)CSc2nc(N)c(NC(=O)c3ccc(Br)o3)c(=O)[nH]2)cc1`, the inhibition was 42.8% (inactive). In the case of `CCOC(=O)N1CCN(C(=O)CSc2nnc(-c3c[nH]c4ccccc34)n2CCOC)CC1`, the inhibition is 25.5% (inactive). As for `COc1cc(C(=S)N2CCOCC2)ccc1O`, the figure is 3.5% (inactive); as for `Cn1c(=O)oc2cc(S(=O)(=O)NCCC(=O)NCc3ccccc3Cl)ccc21`, 75.4% (active).

Consider `Cc1ccc(N2CCN(c3ccc([N+](=O)[O-])cn3)CC2)c(C)c1`, for which the inhibition is 19.7% (inactive). `c1ccc(Cc2nn3c(Cn4cnc5ccccc54)nnc3s2)cc1`: the inhibition is 45.1% (inactive). As for `Cc1ccc(S(=O)(=O)Cc2cc(-c3ccc(Cl)cc3)no2)cc1`, the inhibition was 65.8% (active). Turning to `CC1CCCC(NC(=O)CSc2nccn2C)C1C` (stereo unspecified), the inhibition was 92.3% (active). With `CCOC(=O)N1CCN(Cc2nc(Cc3cccc(C(F)(F)F)c3)no2)CC1`, the inhibition was 34.6% (inactive).

Turning to `C=CCn1c(CSc2nc3ccccc3s2)nnc1SCC(=O)NCc1ccco1`, the inhibition was 89.7% (active). The value for `Cc1cc(C)cc(NC(=O)C2CCCN2S(=O)(=O)c2cccc3cccnc23)c1` (stereo unspecified) was 44.5% (inactive); that for `Cn1nccc1NS(=O)(=O)c1ccc(F)cc1` was 69.9% (active); that for `CCS(=O)(=O)NCCc1ccc(OC)c(OC)c1` was -2.4% (inactive). With `Cc1noc(C)c1CSCC(=O)N(CCC(C)C)c1c(N)n(Cc2ccccc2)c(=O)[nH]c1=O`, the inhibition is 9.8% (inactive). As to `CCOc1ccc(C(C)=O)cc1CSc1nnc(-c2ccncc2)n1CCOC`, the inhibition was -31.5% (inactive).

For the compound `COc1ccc(OCCC(=O)c2ccc(OC)cc2)cc1`, the inhibition is 20% (inactive). As for `CCOC(=O)CNC(=O)CSc1nnc(-c2cccc(OC)c2)n1CC`, the figure is 47.2% (inactive).

With `CC1(C)CCc2nc(SCc3ccccc3)c(C#N)cc2C1`, the inhibition was 15% (inactive). For `C=CCN1CN(S(=O)(=O)c2ccc(OC)cc2)c2nc3ccccc3nc21`, the inhibition is 4.7% (inactive). As for `Cc1ccc(NC(=O)COC(=O)C2C3CC4OC(=O)C2C4C3)cc1Cl` (stereo unspecified), the figure is 23.2% (inactive); as for `OC(CNCCc1ccc(Cl)cc1Cl)COc1ccccc1` (stereo unspecified), 46.3% (inactive). The value for `CNC(=O)c1ccc(NC(=O)c2cccc(C(F)(F)F)c2)cc1` was 47.6% (inactive); that for `O=C(O)CSCC(=O)Nc1cccc(C(F)(F)F)c1` was 61.5% (active); that for `CC1(C)Oc2ccc3ccc(=O)oc3c2/C(=N/O)C1=O` was 50.4% (inactive). With `COc1cc(/C=N/N2CCN(c3ccccc3)CC2)ccc1OC(C)=O`, the inhibition was 13.8% (inactive).

In the case of `O=C(CN1CCN(c2ccccc2)CC1)Nc1ccc(F)cc1`, the inhibition was 27% (inactive). As for `CCc1ccc(NC(=O)CSc2nnc(-c3cnccn3)n2Cc2ccco2)cc1`, the inhibition was 1.3% (inactive).

On to `COc1ccc(CCNC(=O)CN2C(=O)CCSc3ccccc32)c(OC)c1`, for which the inhibition was 6.9% (inactive). With `CCc1nc2cccnc2n1-c1ccc(C(=O)O)cc1`, the inhibition was 35.1% (inactive). With `CCOc1ccccc1N1CCN(C(=O)c2ccc3[nH]c(C)c(C)c3c2)CC1`, the inhibition was 18.1% (inactive). For the compound `CCN(CC)c1ccc(NC(=O)c2ccc(Cl)nc2)cc1`, the inhibition was 74.3% (active). On to `Cc1cccc(NC(=O)c2nnn(-c3cccc(C(F)(F)F)c3)c2N)c1`, for which the inhibition was 11.4% (inactive). As for `CCN(CC(=O)NCc1cccs1)C(=O)c1ccccc1F`, the figure is 16.3% (inactive).

As for `CCCNC(=O)NC(=O)COC(=O)CC(NC(N)=O)c1ccc(Cl)cc1` (stereo unspecified), the inhibition was -17.2% (inactive). Consider `CCn1c(SCC(=O)NCc2ccco2)nnc1-c1ccc(N)cc1`, for which the inhibition is 42.7% (inactive). The value for `O=C(NC1CC1)c1ccc2c(c1)NC(=O)c1ccccc1S2` was 0.7% (inactive); that for `COc1cccc(CNS(=O)(=O)c2cc3c(cc2C)n(C)c(=O)c(=O)n3C)c1` was -3.5% (inactive); that for `COc1ccc(CCNC(=O)C(=O)NCC2OCCN2S(=O)(=O)c2cccs2)cc1OC` (stereo unspecified) was 4.5% (inactive). As for `CCOC(=O)C1(CCOC)CCN(Cc2cc3ccccc3s2)CC1`, the figure is 3.1% (inactive); as for `Oc1ccc(Br)cc1/C=N/Nc1ccccn1`, 22.9% (inactive). With `Cn1c(=O)c2c(nc(NCCNC(=O)c3ccco3)n2Cc2ccccc2F)n(C)c1=O`, the inhibition was 26.1% (inactive).

As a reminder, the inhibition is the relative decrease from the control value, in per cent.

The values above are taken from PubChem BioAssay AID1565 (Sanford-Burnham Center for Chemical Genomics, 2009).
